# Laboratory results taken from the supplement of paper PMC8728848.
# Only a selection was taken, and the strongest signals are over-represented in it overall.
# Columns and labels:
# Experiment in all cases: glycan array binding signal (z-score within array); higher = stronger binding
# Conditions in all cases: glycan notation: IUPAC condensed, linker removed
# [1] = molecular target: Neu5Ac(a2-3)Gal(b1-4)[Fuc(a1-3)]GlcNAc(b1-3)Gal
# Procedure, shortened: (§1)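 The Consortium for Functional Glycomics database supplied 3228 glycan arrays, of which those lacking an available protein sequence were dropped. The binding signal, a within-array Z-score, was averaged across arrays of the same protein sequence and across linkers. Negative scores can be read as non-binding.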
# [2] = molecular target: Neu5Ac(a2-6)Gal(b1-4)GlcNAc(b1-3)GalNAc
# Procedure, shortened: as §1
# [3] = molecular target: Neu5Ac(a2-6)GalNAc(b1-4)GlcNAc
# Procedure, shortened: as §1
# [4] = molecular target: Neu5Ac(a2-8)Neu5Ac(a2-3)[Gal(b1-3)GalNAc(b1-4)]Gal(b1-4)Glc
# Procedure, shortened: as §1
# [5] = molecular target: Neu5Ac(a2-8)Neu5Ac(a2-8)Neu5Ac(a2-8)Neu5Ac(a2-3)[GalNAc(b1-4)]Gal(b1-4)Glc
# Procedure, shortened: as §1
# [6] = molecular target: Neu5Ac(b2-6)Gal(b1-4)GlcNAc
# Procedure, shortened: as §1
# [7] = molecular target: Neu5Gc(a2-3)Gal(b1-3)GlcNAc
# Procedure, shortened: as §1
# [8] = molecular target: Fuc(a1-2)Gal(b1-3)GlcNAc(b1-2)Man(a1-3)[Fuc(a1-2)Gal(b1-3)GlcNAc(b1-2)Man(a1-6)]Man(b1-4)GlcNAc(b1-4)[Fuc(a1-6)]GlcNAc
# Procedure, shortened: as §1
# [9] = molecular target: Fuc(a1-2)Gal(b1-3)GlcNAc(b1-3)GalNAc
# Procedure, shortened: as §1
# [10] = molecular target: Fuc(a1-2)Gal(b1-3)[Fuc(a1-4)]GlcNAc(b1-3)[Gal(b1-4)GlcNAc(b1-6)]Gal(b1-4)Glc
# Procedure, shortened: as §1
# [11] = molecular target: Fuc(a1-2)Gal(b1-4)GlcNAc(b1-3)Gal(b1-4)GlcNAc
# Procedure, shortened: as §1
# [12] = molecular target: Fuc(a1-2)Gal(b1-4)GlcNAc(b1-3)Gal(b1-4)GlcNAc(b1-3)Gal(b1-4)GlcNAc
# Procedure, shortened: as §1
# [13] = molecular target: Fuc(a1-2)Gal(b1-4)[Fuc(a1-3)]GlcNAc(b1-3)Gal(b1-4)[Fuc(a1-3)]GlcNAc(b1-3)Gal(b1-4)[Fuc(a1-3)]GlcNAc
# Procedure, shortened: as §1
# [14] = molecular target: Fuc(a1-2)[Gal(a1-3)]Gal(b1-4)GlcNAc(b1-2)Man(a1-3)[Fuc(a1-2)[Gal(a1-3)]Gal(b1-4)GlcNAc(b1-2)Man(a1-6)]Man(b1-4)GlcNAc(b1-4)[Fuc(a1-6)]GlcNAc
# Procedure, shortened: as §1
# [15] = molecular target: Fuc(a1-2)[Gal(a1-3)]Gal(b1-4)[Fuc(a1-3)]GlcNAc(b1-3)GalNAc
# Procedure, shortened: as §1
# [16] = molecular target: Fuc(a1-2)[GalNAc(a1-3)]Gal(b1-4)GlcNAc(b1-3)Gal(b1-4)GlcNAc
# Procedure, shortened: as §1
# [17] = molecular target: Fuc(a1-2)[GalNAc(a1-3)]Gal(b1-4)GlcNAc(b1-3)Gal(b1-4)GlcNAc(b1-3)Gal(b1-4)GlcNAc
# Procedure, shortened: as §1
# Fuc(a1-3)GlcNAc = molecular target: Fuc(a1-3)GlcNAc
# Procedure, shortened: as §1
# Gal(b1-2)Gal = molecular target: Gal(b1-2)Gal
# Procedure, shortened: as §1
# [18] = molecular target: Gal(b1-3)GalNAc(a1-3)[Fuc(a1-2)]Gal(b1-4)Glc
# Procedure, shortened: as §1
# [19] = molecular target: Gal(b1-3)GlcNAc(b1-2)Man(a1-3)[Gal(b1-3)GlcNAc(b1-2)Man(a1-6)]Man(b1-4)GlcNAc(b1-4)GlcNAc
# Procedure, shortened: as §1
# [20] = molecular target: Gal(b1-3)[Fuc(a1-4)]GlcNAc(b1-2)Man(a1-3)[Gal(b1-3)[Fuc(a1-4)]GlcNAc(b1-2)Man(a1-6)]Man(b1-4)GlcNAc(b1-4)GlcNAc
# Procedure, shortened: as §1
# [21] = molecular target: Gal(b1-3)[Fuc(a1-4)]GlcNAc(b1-2)Man(a1-3)[Gal(b1-3)[Fuc(a1-4)]GlcNAc(b1-2)Man(a1-6)]Man(b1-4)GlcNAc(b1-4)[Fuc(a1-6)]GlcNAc
# Procedure, shortened: as §1
# [22] = molecular target: Gal(b1-4)GlcNAc(b1-3)Gal(b1-4)GlcNAc(b1-3)Gal(b1-4)GlcNAc
# Procedure, shortened: as §1
# [23] = molecular target: Gal(b1-4)GlcNAc(b1-6)Gal(b1-4)GlcNAc
# Procedure, shortened: as §1
# Gal4S(b1-4)GlcNAc = molecular target: Gal4S(b1-4)GlcNAc
# Procedure, shortened: as §1
# Gal6S(b1-4)Glc = molecular target: Gal6S(b1-4)Glc
# Procedure, shortened: as §1
# Gal6S(b1-4)GlcNAc = molecular target: Gal6S(b1-4)GlcNAc
# Procedure, shortened: as §1
# [24] = molecular target: GlcNAc(b1-2)Man(a1-3)[GlcNAc(b1-4)][GlcNAc(b1-2)Man(a1-6)]Man(b1-4)GlcNAc(b1-4)GlcNAc
# Procedure, shortened: as §1
# [25] = molecular target: Neu5Ac(a2-3)Gal(b1-3)GlcNAc(b1-3)GalNAc
# Procedure, shortened: as §1
# [26] = molecular target: Neu5Ac(a2-6)Gal(b1-4)GlcNAc(b1-2)Man(a1-3)[Gal(b1-4)GlcNAc(b1-2)Man(a1-6)]Man(b1-4)GlcNAc(b1-4)GlcNAc
# Procedure, shortened: as §1
# [27] = molecular target: Neu5Ac(a2-6)Gal(b1-4)GlcNAc(b1-2)Man(a1-6)[Man(a1-3)]Man(b1-4)GlcNAc(b1-4)GlcNAc
# Procedure, shortened: as §1
# [28] = molecular target: Neu5Ac(a2-6)Gal(b1-4)GlcNAc(b1-3)Gal(b1-3)GlcNAc
# Procedure, shortened: as §1
# [29] = molecular target: Neu5Ac(a2-6)Gal(b1-4)GlcNAc(b1-3)Gal(b1-4)GlcNAc(b1-3)Gal(b1-4)GlcNAc
# Procedure, shortened: as §1
# [30] = molecular target: Neu5Gc(a2-3)Gal(b1-4)GlcNAc
# Procedure, shortened: as §1
Binder,glycan array binding signal (z-score) [1],glycan array binding signal (z-score) [2],glycan array binding signal (z-score) [3],glycan array binding signal (z-score) [4],glycan array binding signal (z-score) [5],glycan array binding signal (z-score) [6],glycan array binding signal (z-score) [7],glycan array binding signal (z-score) [8],glycan array binding signal (z-score) [9],glycan array binding signal (z-score) [10],glycan array binding signal (z-score) [11],glycan array binding signal (z-score) [12],glycan array binding signal (z-score) [13],glycan array binding signal (z-score) [14],glycan array binding signal (z-score) [15],glycan array binding signal (z-score) [16],glycan array binding signal (z-score) [17],glycan array binding signal (z-score) (Fuc(a1-3)GlcNAc),glycan array binding signal (z-score) (Gal(b1-2)Gal),glycan array binding signal (z-score) [18],glycan array binding signal (z-score) [19],glycan array binding signal (z-score) [20],glycan array binding signal (z-score) [21],glycan array binding signal (z-score) [22],glycan array binding signal (z-score) [23],glycan array binding signal (z-score) (Gal4S(b1-4)GlcNAc),glycan array binding signal (z-score) (Gal6S(b1-4)Glc),glycan array binding signal (z-score) (Gal6S(b1-4)GlcNAc),glycan array binding signal (z-score) [24],glycan array binding signal (z-score) [25],glycan array binding signal (z-score) [26],glycan array binding signal (z-score) [27],glycan array binding signal (z-score) [28],glycan array binding signal (z-score) [29],glycan array binding signal (z-score) [30]
Gal 9 (Canis lupus) (protein) MAFSSSQPPYLSPGVPFSGKIQGGLQDGLKITINGTILYCNGTRFAVNFHSGHSDSDIAFHFNPRFEEGGYVVCNTKQKGSWGSEERKMQMPFQMGNPFELCFMVNSCDFKVTVNGSHFTQYSHRVPFHYVDTLSITGAVQLSYISFQSPGVWQSSSAPITQTVIHTVQTTPGQPFPNPIIPPTAYPTPTYPMPFFTSIPGGLYPSKSIIVSGTVLPGAKRFHINLRSGNDIAFHLNPRFNENTVVRNMQINNSWGSEERSLPRKMPFVQGQSFSVWIMCEGHCFKVAVDGEHLFEYYHRLKNLLAINNMEVAGDVQLTHVQT,-0.343,-0.178,-0.345,-0.302,-0.331,-0.331,0.216,,,,,,,,,,,,,,,,,,,,,,,,,,,,
Gal 7 (Canis lupus) (protein) MAGSSNVPHKTSLPEGIRVGTVMRIRGVVPNKAGRFYVNLLCGEAPGSEAALHFNPRLDESTVVFNTLEQGAWGREERGTGIPFQRGQPFDVLLIATDEGFKAVVGDSEYHHFRYRIPPARVRLLEVGGDLQLESVSVF,,,,,,,,-0.169,-0.187,-0.135,9.85,8.28,5.78,1.25,-0.16,3.55,2.59,-0.217,-0.214,0.252,-0.08,-0.166,-0.199,3.2,-0.206,-0.2,-0.204,-0.195,-0.186,-0.22,-0.212,-0.212,3.85,3.5,-0.217
